Experimental data: PubChem BioAssay (Tox21)
Several values for one entry are separate records, joined by “and”; a condition that tells them apart may be missing. Identical values can stand only once. Inconclusive results are not listed. Some structures have more than one record in an assay (separate samples or runs), and their calls can disagree. Activity calls are given as the source filed them. Calls follow the shape of the dose curve; as a rule, active = well fitted activation curve with a large enough effect in the repeat runs; inconclusive = weak or mixed curves; inactive = no such curve, though single readings can be large or run the other way.

molecular target: Nuclear receptor subfamily 1 group I member 2 (Homo sapiens) (UniProt O75469); test: Human pregnane X receptor (PXR) small molecule agonists, qHTS assay (AID 1346982); details: PXR-Luc HepG2, CYP3A4 luciferase reporter, 24 h; series mostly up to 92.4 µM; activation: at the top concentration; also: nearly all actives have a fitted effect of over 35% in size
Sequence (O75469 whole entry, looked up): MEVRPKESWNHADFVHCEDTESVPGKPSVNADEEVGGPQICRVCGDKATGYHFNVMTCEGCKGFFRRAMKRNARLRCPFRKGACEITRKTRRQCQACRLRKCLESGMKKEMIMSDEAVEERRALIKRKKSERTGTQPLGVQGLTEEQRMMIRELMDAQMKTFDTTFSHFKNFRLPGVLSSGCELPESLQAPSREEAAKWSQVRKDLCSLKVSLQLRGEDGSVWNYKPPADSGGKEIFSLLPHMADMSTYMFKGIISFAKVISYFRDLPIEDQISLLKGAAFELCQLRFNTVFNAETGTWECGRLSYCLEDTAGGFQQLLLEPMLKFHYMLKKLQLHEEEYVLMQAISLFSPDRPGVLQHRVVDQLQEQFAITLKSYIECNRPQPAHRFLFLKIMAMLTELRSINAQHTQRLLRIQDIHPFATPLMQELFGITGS
From the text: National Center for Advancing Translational Sciences [NCATS]
NIH Chemical Genomics Center [NCGC]
U.S. Environmental Protection Agency [EPA]
National Institutes of Environmental Health Sciences [NIEHS]
National Toxicology Program [NTP]
The human pregnane X receptor (hPXR) regulates the expression of several drug metabolizing enzymes and induction of these proteins is a major mechanism for developing drug resistance in cancer. One such key enzyme catalyzing the drug metabolism is cytochrome P450 3A4 (CYP3A4). Changes in CYP3A4 expression affect drug metabolism, thereby reducing the therapeutic efficacy and altering toxicological response to a drug and which finally causes adverse drug interaction. To screen Tox21 libraries for compounds that activate hPXR-mediated CYP3A4 gene expression, PXR-Luc HepG2 cells were used.
PXR-Luc HepG2 cells were dispensed at 2,000 per well in 5uL of assay medium containing 5% charcoal-stripped FBS into white solid bottom 1536-well plates (Corning Life Sciences, Corning, NY) using a Multidrop Combi (Thermo Scientific, Waltham, MA) dispenser. The assay plates were incubated at 37 C and 5% CO2 for 5hr, and then 23nL of compounds dissolved in DMSO and positive control were transferred using a Pintool station (Wako, San Diego, CA). The assay plates were incubated at 37C and 5% CO2 for 24hr. For luciferase read, 4uL of ONE-Glo reagent (Promega Corporation, Madison, WI) was added to each well of the assay plates using Flying Reagent Dispenser (FRD, Aurora Discovery, San Diego, CA) and incubated the assay plates at room temperature for 30min. The luminescence signal was quantified using a ViewLux plate reader (Perkin Elmer, Shelton, CT).
% is scaled to controls: 0 for no effect and ±100 for the full control effect; potency is read from the fitted curve at half-maximal effect.

SMILES	Potency	activation
Cc1ccc(-c2cc(C(F)(F)F)nn2-c2ccc(S(N)(=O)=O)cc2)cc1	10.8 µM (active) and 5.45 µM (active) and 13.3 µM (active)	–
CCN(CC)C(=O)Nc1ccc(OCC(O)CNC(C)(C)C)c(C(C)=O)c1 (stereo not given)	–	-0.758% [at 42.5 µM] (inactive)
CCN(CC)c1ccc2c(C)cc(=O)oc2c1	54.9 µM (active) and 48.6 µM (active)	–
CC(=O)O[C@]1(C(C)=O)CC[C@H]2[C@@H]3C[C@H](C)C4=CC(=O)CC[C@]4(C)[C@H]3CC[C@@]21C	5.44 µM (active)	–
Cc1cccc([N+](=O)[O-])c1C(=O)O	–	10.1% (inactive)
OCCOCCN1CCN(C(c2ccccc2)c2ccc(Cl)cc2)CC1 (stereo not given)	8.52 µM (active) and inactive	–
O=C(O)CP(=O)(O)O	–	-0.254% [at 42.5 µM] (inactive)
CC(C)CCOC(=O)c1ccc(N(C)C)cc1	–	11.9% [at 42.5 µM] (inactive)
Nc1nc2ccccc2[nH]1	inactive	–
CC[C@@H](N)CO	–	11.4% (inactive)
O=C(Cl)c1cccc(C(=O)Cl)c1	inactive	–
Cc1cc(C2(c3cc(C)c(O)cc3C)OS(=O)(=O)c3ccccc32)c(C)cc1O	61.1 µM (active) and inactive	–
CCCCCCCCCCCCCC[P+](CCCC)(CCCC)CCCC	2.16 µM (active) and 6.86 µM (active)	–
CN(C)c1ccc(C(=C2C=CC(=[N+](C)C)C=C2)c2ccccc2)cc1	1.72 µM (active) and 2.11 µM (active) and 1.33 µM (active)	–
CC(=O)N[C@@H](CS)C(=O)O	inactive	–
CC(C)(C)c1ccc(O)c(C(C)(C)C)c1	inactive	–
C=CC(=O)OCCCCCCOC(=O)C=C	–	20.8% (inactive)
CC(C)CCCCCCc1ccc(O)cc1	22.1 µM (active) and 9.69 µM (active)	–
Nc1cc(S(=O)(=O)O)cc2cc(S(=O)(=O)O)cc(O)c12	inactive	–
CC1COC(=O)O1 (stereo not given)	inactive	–

SMILES	Potency	activation
O=C(O)c1cc(Cl)cc(Cl)c1	–	10.2% (inactive)
NC(N)=NC(=O)Cc1c(Cl)cccc1Cl	–	-3.28% [at 42.5 µM] (inactive)
O=C(Oc1ccccc1)c1ccccc1O	inactive	–
Nc1cc(Cl)c(-c2cc(Cl)c(N)cc2Cl)cc1Cl	24.3 µM (active) and 19.3 µM (active)	–
CC(=O)OCCOCCOCCOC(C)=O	–	-12.7% (inactive)
Cc1cc(Cc2cc(C)cc(C(C)(C)C)c2O)c(O)c(C(C)(C)C)c1	24.5 µM (active) and 386 nM (active)	–
CC(C(O)c1ccc(O)cc1)N1CCC(Cc2ccccc2)CC1 (stereo not given)	–	3.31% [at 42.5 µM] (inactive)
O=C1NCC2(CCN(CCc3ccccc3)CC2)O1	–	1.63% [at 42.5 µM] (inactive)
O=Nc1ccc(Nc2ccccc2)cc1	61.4 µM (active) and 48.6 µM (active)	–
CC(=O)CC(C)=O	–	14.3% (inactive)
O=C1OC2(c3ccc(O)cc3Oc3cc(O)ccc32)c2ccccc21	21.7 µM (active) and inactive	–
CC(N)=O	–	10.4% [at 240 µM] (inactive)
CN(C)c1ccc2nc3ccc(=[N+](C)C)cc-3sc2c1	inactive	–
[Cl][In]([Cl])[Cl]	inactive	–
C/C=C/c1ccc(OCC)c(O)c1	inactive	–
CC(C)C(=O)c1c(C(C)C)nn2ccccc12	26.6 µM (active)	–
CCCCCC(=O)O[C@]1(C(C)=O)CC[C@H]2[C@@H]3CCC4=CC(=O)CC[C@]4(C)[C@H]3CC[C@@]21C	9.62 µM (active) and 11.9 µM (active)	–
CCN1CCCC1CNC(=O)c1cc(S(=O)(=O)CC)c(N)cc1OC (stereo not given)	–	7.85% [at 42.5 µM] (inactive)
COc1ccc(Cc2cnc(N)nc2N)cc1OC	–	-5.46% [at 42.5 µM] (inactive)
O=S(=O)(O)c1ccc2nc(-c3ccccc3)[nH]c2c1	inactive	–
